# Results published in PubChem BioAssay AID1159606 (Sanford-Burnham Center for Chemical Genomics, 2016).
# The campaign covered roughly 360,000 compounds. About 7,300 (2%) were called active. What follows is part of a selection rich in actives, with near analogues and random picks from the rest. Values without a mark were called inactive. Cut-off read from the data, not from the text of the source: active = inhibition above about 50%; inactive = the rest.
# Assay: inhibitors of TWEAK-Fn14 signaling, primary screen, luciferase reporter cells, uHTS (AID 1159606)
# Settings: TWEAK-stimulated Fn14 reporter cells, luciferase luminescence, 8 h; at 10 µM; active compounds read high
row,Compound,inhibition
1,O=C(NCC(c1ccco1)N1CCc2ccccc2C1)c1ccccc1Cl (stereo not given),-3.94%
2,Cc1noc(/C=C/c2ccco2)c1S(=O)(=O)N1CCC(C(=O)Nc2ccc(Cl)cn2)CC1,51% (active)
3,O=c1c2ccccc2ncn1CCc1ccncc1,-5.08%
4,O=c1ccc2c(-c3ccccc3S(=O)(=O)O)c3ccc(O)c(O)c3oc-2c1O,78% (active)
5,Cc1cccc(-n2ncc(Cl)c(Cl)c2=O)c1,94.7% (active)
6,Cc1noc(C)c1COC(=O)Cn1c(C)nc2ccccc21,-13%
7,CSc1ccccc1NC(=O)Cc1ccc(Br)cc1,4.45%
8,O=C(CSc1nnc(-c2ccco2)o1)NCC(=O)c1ccccc1,7.83%
9,Clc1ccccc1Nc1nc(NCc2cccs2)nc2ccsc12,12.1%
10,COC(=O)N(C)C[C@@H]1OCc2cnnn2CCCC(=O)N([C@@H](C)CO)C[C@@H]1C,19.1%
11,COc1ccccc1C(=O)NC(=S)Nc1ccc(N2CCOCC2)cc1,-34.2%
12,Cc1ccc(NC(=O)N2CCC(c3nc4c(nnn4Cc4c(F)cccc4Cl)c(=O)[nH]3)CC2)cc1,19.1%
13,O=C(COC(=O)c1ccncc1)c1ccccc1,-3.5%
14,Cc1cccc(CCNC(=O)Cn2ncc3c([nH]c4ccc(C)cc43)c2=O)c1,-15.4%
15,COc1ccc(CNC(=O)CN2C(=O)c3ccccc3S2(=O)=O)cc1,8.55%
16,COc1cccc2c(C)c(C(=O)O)[nH]c12,74.4% (active)
17,Brc1ccccc1/C=N/Nc1nc2ccccc2o1,-8.62%
18,COc1ccc(N2CCN(C(=O)CNS(=O)(=O)c3ccc(C)c(C)c3)CC2)cc1,4.34%
19,O=C(CCNC(=O)Cn1ccc2ccccc2c1=O)NCCC1=CCCCC1,-2.43%
20,O=C(CSc1ccc([N+](=O)[O-])cn1)Nc1ccc(N2CCOCC2)c(Cl)c1,-16.6%
21,C[C@@H]1CN([C@@H](C)CO)C(=O)c2cc(NS(C)(=O)=O)ccc2O[C@@H](C)CCCCO[C@H]1CN(C)C(=O)Nc1ccc2c(c1)OCO2,-5.22%
22,COC(=O)c1cc(NC2c3ccccc3C(=O)N2c2ccc(Cl)cn2)cc(C(=O)OC)c1 (stereo not given),-15.2%
23,S=c1[nH]nc2c3c4c(sc3ncn12)CCCC4,3.72%

row,Compound,inhibition
1,Oc1c(Br)cccc1/C=N/Nc1c(F)c(F)c(F)c(F)c1F,71.5% (active)
2,O=C(NC(=S)Nc1ccccc1C(=O)O)c1ccc(-c2ccc(Br)cc2)o1,47.2%
3,Cc1ccc(-n2ncc3c(N4CCN(c5ccc(F)cc5)CC4)ncnc32)c(C)c1,73% (active)
4,COc1ccc2oc(N)nc2c1,-11.6%
5,CC12CCC(=O)C=C1CCC1C2C(O)CC2(C)C1CCC2(O)C(O)CO (stereo not given),8.15%
6,COc1cccc(CNC(=O)[C@@H]2CCCN2C(=O)[C@@H]2CCCN2C(=O)c2ccccc2)c1,17.3%
7,Cc1ccc2cc3cc(C(=O)N4CCCCCC4)oc3nc2c1,50.1% (active)
8,Cc1cc(Cl)c(S(=O)(=O)N(C)C)cc1OCC(N)=O,12.6%
9,CCOC(=O)c1cccc(NC(=O)CN(c2ccc(C)cc2)S(=O)(=O)c2c(C)noc2C)c1,57.7% (active)
10,CN1CCC(N(C)S(=O)(=O)c2ccc(NC(=O)c3cccc(C#N)c3)cc2)CC1,5.91%
11,N/C(Cc1ccc([N+](=O)[O-])cc1)=N\OC(=O)COc1ccc2ccccc2c1,-1.78%
12,CCOC(=O)N1CCN(C(=O)C2CCCN(c3ncnc4c3sc3cccc(F)c34)C2)CC1 (stereo not given),28.8%
13,Cn1ncc([N+](=O)[O-])c1C(=O)Nc1cc(Cl)ccc1Cl,-23.8%
14,O=C(NCCC1=CCCCC1)c1ccc(Cl)c([N+](=O)[O-])c1,-14.2%
15,CCCCCN(C(=O)CCC(=O)OCCOc1ccc(OC)cc1)c1c(N)n(CCCC)c(=O)[nH]c1=O,-5.75%
16,COc1ccc(NC(=O)/C(Cl)=C(/Cl)S(=O)Cc2ccc(C)cc2)cn1 (stereo not given),97.5% (active)
17,O=c1c2sccc2nc(SCc2cc(=O)n3ccccc3n2)n1-c1ccc(Br)cc1,-8.13%
18,CC(C)c1ccccc1OCC(O)CN(CC(O)COc1cccc2ccccc12)C(C)C (stereo not given),-15%
19,O=c1c2c(ncn1Cc1ccccc1)nc1n2CCC1,-3.28%
20,Cc1ccc(-c2nc(C#N)c(NCCCn3ccnc3)o2)cc1,-18.1%
21,O=C1CCCCN1CCCC(=O)N1CCCC(Nc2ccc(F)cc2)C1 (stereo not given),10.3%
22,CC(C)(C)OC(=O)NCCCCCC(=O)N/N=C/c1coc2ccccc2c1=O,-1.48%
23,COc1ccc(-c2nn(C)c(=O)c3ccccc23)cc1CNC(=O)C1CCCCC1,-37.6%

row,Compound,inhibition
1,CCN1C(=O)N[C@@H](c2ccccc2)[C@H](C(C)=O)[C@H]1C,-0.1%
2,Cc1ccc(OCC(=O)Nc2ccc(NC(=O)c3cccs3)cc2)c(C)c1,-68.7%
3,Cc1ccc(Cc2c(-c3ccccc3)nc3ccc(Cl)cn23)cc1,-20.8%
4,Cc1ccc(C2=NN(C(=O)CSc3nc(N)cc(N)n3)C(c3ccco3)C2)cc1 (stereo not given),9.43%
5,OCCC#Cc1ccc(N2C(c3ccsc3)=Cc3ccc(F)cc3C2c2c[nH]c3ccccc23)cc1 (stereo not given),11.2%
6,Cc1ccc2c(c1)N(CCCC(=O)NCc1cccnc1)C(=O)CO2,7%
7,COc1ccc(C(=O)O)cc1S(=O)(=O)NCc1cccnc1,16.8%
8,C=CCn1c(SCC(=O)NC(=O)Cc2ccccc2)nc2ccccc2c1=O,14%
9,CC(=O)Nc1ccc(C(=O)CSc2nnc(Cc3ccccc3)o2)cc1,-13.6%
10,CCOc1ccc(CCN2C(=O)C(=O)N([C@@H](Cc3ccc(O)cc3)CN3CCC[C@H]3CN3C(=O)C(=O)NC[C@@H]3CC(C)C)C[C@@H]2Cc2ccccc2)cc1,20.7%
11,CCCCNC(=O)OCCSCCS(=O)(=O)c1ccc(Cl)cc1,-5.78%
12,Cc1ccc(-n2nc3cc(C)c(NC(=O)c4cccnc4)cc3n2)cc1,8.31%
13,CC1CN(C(=S)SCC(=O)c2ccccc2)CC(C)O1 (stereo not given),3.23%
14,Cc1c(CCC(=O)O)c(=O)oc2c(C)c(OCc3ccccc3Cl)ccc12,55.7% (active)
15,CC(=O)c1ccc(OCCCC(=O)Nc2ccc(C)c(S(=O)(=O)N3CCOCC3)c2)cc1,-0.59%
16,Cc1ccccc1OCC(=O)NNC(=O)c1cc(S(=O)(=O)N(C)C)ccc1N1CCCC1,-9.51%
17,CCC1NC(=O)c2cccnc2-n2c1nc1ccc(C)cc1c2=O (stereo not given),-40.1%
18,Cc1ccc(NC(=O)c2cccc(S(=O)(=O)N3CCCc4ccccc43)c2)nc1,58.7% (active)
19,Cc1ccccc1OCC(=O)Nc1ccc(N2CCN(C(=O)C(C)C)CC2)c(Cl)c1,70.6% (active)
20,C#CCNC(=O)C[C@@H]1C[C@@]2(C(=O)OCC)CCCC=C2N(Cc2ccco2)C1=O,-4.62%
21,O=S1(=O)CSCS(=O)(=O)C1,-11.8%
22,Cn1c(=O)c2cc(NC(=O)NCCc3cccs3)ccc2n1Cc1cccc(C(F)(F)F)c1,4.52%
23,Cc1nn(-c2ccccc2)c(Cl)c1/C=C/C(=O)c1ccc(O)cc1,57.3% (active)

row,Compound,inhibition
1,COc1ccccc1/C=C/C1=NC(=C\N(C)C)/C(=O)O1,-17.3%
2,CC1CC(C)CN(S(=O)(=O)c2ccc(C(=O)NN3CCOCC3)cc2)C1 (stereo not given),15.8%
3,CCCSC(=S)NC1CCS(=O)(=O)C1 (stereo not given),78.9% (active)
4,COc1ccc(C(=O)Nc2nc(-c3ccc(S(=O)(=O)N4CCOCC4)cc3)cs2)cc1,93.7% (active)
5,CC(Oc1ccc(F)cc1)C(=O)Nc1ccccc1C(=O)NC1CC1 (stereo not given),8.99%
6,Cc1ccc(C)c(N2CCN(C(=O)CCCn3c(=O)c4cccn4c4cccnc43)CC2)c1,-17.6%
7,O=C(c1c(Cl)cccc1Cl)N1CCN(c2cccc3[nH]ccc23)CC1,-30.3%
8,CC(=O)Oc1ccc(Cn2c(C)c(C(=O)NCc3ccc(C#N)cc3)sc2=O)cc1,-2.94%
9,CC(=O)N1CCN(S(=O)(=O)c2c(F)cc(F)c(Cl)c2F)CC1,-11.6%
10,CCOc1ccccc1Oc1cn[nH]c1-c1ccc(OC)cc1O,33.5%
11,CC(C)CN(C(=O)CSc1ncnc2sccc12)C1CCS(=O)(=O)C1 (stereo not given),4.56%
12,O=C(N/N=C/c1cc([N+](=O)[O-])ccc1O)/C(=C\c1cccs1)NC(=O)c1ccccc1,5.24%
13,O=C(O)CCn1cc(/C=C/C(=O)c2ccc(Cl)cc2)c(-c2cccc(Br)c2)n1,66% (active)
14,Cc1ccc(-c2nc3ccc(Cl)cn3c2Cc2ccccc2)cc1,-22%
15,O=C(CCC(=O)OCc1cccc(C(=O)Oc2ccccc2)c1)Nc1cccc2ccccc12,-15.2%
16,O=C1OCCOC2CCCc3oc(-c4ccccc4)c1c32 (stereo not given),16.6%
17,CC(C)(C)NC(=O)Cn1cnc([N+](=O)[O-])n1,18.3%
18,COc1ccc(C(C)NC(=S)NC2CCCCC2)cc1OC (stereo not given),10.8%
19,C=CCOC(=O)C1=C(C)NC(C)=C(C(=O)OCC=C)C1c1cccs1,20.3%
20,CC1(C(=O)NCc2cccc3ccccc23)CCN1Cc1ccc(-c2ccccc2)o1 (stereo not given),7.77%
21,CCCCNC(=O)CSc1nc2ccc(NC(=O)CSc3nnc(COc4ccccc4C)n3C)cc2s1,-37.4%
